An excerpt weighted towards active compounds, which were near 3.5% of everything screened.
FBW7 activator = human FBW7 E3 ligase activation, primary screen | Q969H0 | AlphaScreen FBW7–phospho-cyclin E peptide binding, activator screen | normalized activity (activation), % at 26.1 µM | actives 0.13% (n = 650,000); in the data active = normalized activity above about 1.9%;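 also: purified mutant Fbw7 with reduced substrate affinity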
Target sequence (Q969H0 whole entry, looked up): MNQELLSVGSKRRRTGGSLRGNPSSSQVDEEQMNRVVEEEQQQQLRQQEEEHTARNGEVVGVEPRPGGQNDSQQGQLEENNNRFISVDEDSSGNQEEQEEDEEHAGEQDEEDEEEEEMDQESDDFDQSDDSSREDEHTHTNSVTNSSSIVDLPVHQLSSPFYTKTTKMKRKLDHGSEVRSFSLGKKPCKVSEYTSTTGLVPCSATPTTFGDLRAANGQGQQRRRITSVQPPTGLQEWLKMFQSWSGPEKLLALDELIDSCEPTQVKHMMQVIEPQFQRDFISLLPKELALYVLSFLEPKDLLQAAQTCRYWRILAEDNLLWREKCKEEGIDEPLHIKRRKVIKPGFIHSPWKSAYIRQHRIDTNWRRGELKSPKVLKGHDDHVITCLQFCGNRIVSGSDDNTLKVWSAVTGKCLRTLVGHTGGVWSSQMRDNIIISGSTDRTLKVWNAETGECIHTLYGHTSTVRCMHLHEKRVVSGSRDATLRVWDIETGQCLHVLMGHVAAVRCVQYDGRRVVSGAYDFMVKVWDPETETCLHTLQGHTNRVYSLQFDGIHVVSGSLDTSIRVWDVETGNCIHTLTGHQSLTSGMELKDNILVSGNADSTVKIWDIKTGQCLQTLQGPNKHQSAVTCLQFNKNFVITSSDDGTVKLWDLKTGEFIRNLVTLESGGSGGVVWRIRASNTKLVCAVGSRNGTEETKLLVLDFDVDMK
TEAD-YAP inh = TEAD-YAP interaction inhibition; inhibition, % at 9.12 µM; AID 1259422; actives 1.4% (n = 640,000); HEK-TIYL cells, TEAD-Gal4/YAP UAS-luciferase luminescence; in the data active = inhibition above about 32%;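 also: 0% = median of test compound wells and 100% = reference inhibitor wells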
MITF inh = blocks human microphthalmia-associated transcription factor; AlphaScreen MITF homodimerization, bead proximity signal; inhibition, % at 2.6 µM; actives 0.91% (n = 650,000); in the data active = inhibition above about 50%;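 also: 0% = vehicle wells with protein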
GPR151 activ = activates the human receptor GPR151; PathHunter beta-arrestin GPR151 cells, luminescence; actives 1% (n = 650,000); Q8TDV0; activation, % at 11.2 µM; in the data active = activation above about 4.9%;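 also: 0% = median of compound wells and 100% = cells with positive control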
MITF inh conf = confirmation of human MITF inhibitors. shares compounds with MITF inh. AlphaScreen MITF homodimerization, biotin/His-MITF beads. inhibition, % at 2.6 µM. actives 16% (n = 4,700). AID 1259372;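 active = inhibition above a cutoff derived from the DMSO control wells, cut at about 28% in these data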;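 also: 0% = MITF dimer wells with DMSO only; inhibitors lower the bead chemiluminescence by keeping MITF from dimerizing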
AS interf ctr = AlphaScreen optical interference, counter-screen | shares compounds with MITF inh | LysRS AlphaScreen counterscreen, signal interference, triplicate | inhibition, % at 2.6 µM | actives 7.6% (n = 4,700) | AID 1259376;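 active = inhibition above a cutoff derived from the DMSO control wells, cut at about 30% in these data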
The depositor's hits bear a star; ! = a repeat was not active.

What do the screens show for `O=C(CN1CCCCCC1)c1ccccc1`?
FBW7 activator: 0; TEAD-YAP inh: 0; MITF inh: -14; GPR151 activ: 0

What do the screens show for `OCCN1CCN(Cc2ccc(Cl)cc2Cl)CC1`?
FBW7 activator: 0; TEAD-YAP inh: 8; MITF inh: 51*; GPR151 activ: 0; MITF inh conf: 2; AS interf ctr: 1

What do the screens show for `COc1ccc(CN2CCN(Cc3ccccc3Br)CC2)cc1`?
FBW7 activator: 0; TEAD-YAP inh: -7; MITF inh: 6; GPR151 activ: 0

How did COCC1CCCN(CC(=O)Nc2cccnc2)C1 (stereo not given) do in these assays?
FBW7 activator: 0; TEAD-YAP inh: -5; MITF inh: 75*; GPR151 activ: -1; MITF inh conf: 11; AS interf ctr: 14

What do the screens show for `COc1ccc(CN2CCN(C(C)C)CC2)c(OC)c1`?
FBW7 activator: 0; TEAD-YAP inh: 2; MITF inh: 71*; GPR151 activ: 0; MITF inh conf: 7; AS interf ctr: 16

What do the screens show for `CN1CCN(Cc2ccccc2F)CC1`?
FBW7 activator: 0; TEAD-YAP inh: 9; MITF inh: 52*; GPR151 activ: 0; MITF inh conf: 1; AS interf ctr: 1

Results for Fc1ccccc1CN1CCN(Cc2ccccc2Cl)CC1 ?
FBW7 activator: 0; TEAD-YAP inh: 7; MITF inh: 65*; GPR151 activ: 1; MITF inh conf: 5; AS interf ctr: 18

What do the screens show for `Cc1cccc(CN2CCN(Cc3ccccc3Cl)CC2)c1`?
FBW7 activator: 0; TEAD-YAP inh: -2; MITF inh: 51*; GPR151 activ: 0; MITF inh conf: 10; AS interf ctr: 15

Results for COc1ccccc1CCNCc1cc(OC)c(OC)cc1OC ?
FBW7 activator: 0; TEAD-YAP inh: 2; MITF inh: 28; GPR151 activ: -2

How did OCCN1CCN(Cc2ccc(Cl)c(Cl)c2)CC1 do in these assays?
FBW7 activator: 0; TEAD-YAP inh: 5; MITF inh: 83*; GPR151 activ: 2; MITF inh conf: 6; AS interf ctr: 1

How did COc1cc2c(cc1O)CC1c3c(cc(O)c(OC)c3-2)CCN1C (stereo not given) do in these assays?
FBW7 activator: 0; TEAD-YAP inh: 34*!; MITF inh: 19; GPR151 activ: 2

How did COc1cccc(-n2c(/C=C/c3ccc(N(C)C)cc3)nc3ccccc3c2=O)c1 do in these assays?
FBW7 activator: 0; TEAD-YAP inh: -7; MITF inh: -2; GPR151 activ: 0

Results for C=CCOc1ccc(CNC(C)C(O)c2ccccc2)cc1 (stereo not given) ?
FBW7 activator: 0; TEAD-YAP inh: 13; MITF inh: 2; GPR151 activ: 4

What do the screens show for `O=C1NC(=O)N(Cc2ccccc2)C(=O)/C1=C/c1ccc(-c2cccc(C(=O)O)c2)o1`?
FBW7 activator: 0; TEAD-YAP inh: -4; MITF inh: 6; GPR151 activ: 0

What do the screens show for `O=C1NC(=O)C(=Cc2cc(Cl)ccc2OCc2ccc(C(=O)O)cc2)C(=O)N1`?
FBW7 activator: -1; TEAD-YAP inh: 0; MITF inh: 5; GPR151 activ: 1

Results for CCOc1ccccc1CN1CCN(c2ccc(OC)cc2)CC1 ?
FBW7 activator: 0; TEAD-YAP inh: 5; MITF inh: 26; GPR151 activ: 2

How did O=c1cccc2n1CC1CC2CN(c2nc(Cl)nc(NCc3ccco3)n2)C1 (stereo not given) do in these assays?
FBW7 activator: 0; TEAD-YAP inh: -8; MITF inh: 7; GPR151 activ: -1

How did Cn1cccc1/C=C1/C(=O)NC(=S)N(c2ccc(Cl)cc2)C1=O do in these assays?
FBW7 activator: 0; TEAD-YAP inh: 1; MITF inh: 21; GPR151 activ: -2

Results for O=C(COc1ccc(Cl)cc1)N1CCN(Cc2ccccc2F)CC1 ?
FBW7 activator: 0; TEAD-YAP inh: 1; MITF inh: 60*; GPR151 activ: 4; MITF inh conf: 7; AS interf ctr: 1

Results for CCOC(=O)C1C2NC(=S)N(c3ccc(Cl)cc3)C1(C)Oc1c(OC)cccc12 (stereo not given) ?
FBW7 activator: -1; TEAD-YAP inh: 62*; MITF inh: 26; GPR151 activ: 1

Results for COC(=O)N1CCC(N/C(N)=N/[N+](=O)[O-])CC1 ?
FBW7 activator: 0; TEAD-YAP inh: -1; MITF inh: -11; GPR151 activ: 0

What do the screens show for `Brc1ccccc1CN1CCN(Cc2ccc3c(c2)OCO3)CC1`?
FBW7 activator: 0; TEAD-YAP inh: 4; MITF inh: 60*; GPR151 activ: -1; MITF inh conf: 4; AS interf ctr: 10

What do the screens show for `O=C(Oc1cccc2cccnc12)c1cccc(S(=O)(=O)N2CCCCCC2)c1`?
FBW7 activator: 0; TEAD-YAP inh: 1; MITF inh: -4; GPR151 activ: -1

How did Fc1ccc(CN2CCN(Cc3ccccc3Cl)CC2)cc1 do in these assays?
FBW7 activator: 0; TEAD-YAP inh: -12; MITF inh: 70*; GPR151 activ: 0; MITF inh conf: 11; AS interf ctr: 30*

Results for O=[N+]([O-])c1cccc(CN2CCN(Cc3ccccc3)CC2)c1 ?
FBW7 activator: 0; TEAD-YAP inh: 2; MITF inh: 36; GPR151 activ: -1

Results for COc1ccccc1CCNCc1ccccc1OC ?
FBW7 activator: 0; TEAD-YAP inh: -7; MITF inh: 52*; GPR151 activ: 0; MITF inh conf: 2; AS interf ctr: -8

How did COc1ccc(CCNCc2ccc(OC)c(OC)c2)cc1 do in these assays?
FBW7 activator: 0; TEAD-YAP inh: 6; MITF inh: 51*; GPR151 activ: -1; MITF inh conf: -1; AS interf ctr: -6

Results for O=C(c1ccccc1)C(CN1CCCC1)c1ccccc1 (stereo not given) ?
FBW7 activator: 0; TEAD-YAP inh: 54*; MITF inh: 0; GPR151 activ: 0

Results for O=P1(Nc2ccc(Cl)cc2)CC=CC1 ?
FBW7 activator: 0; TEAD-YAP inh: 1; MITF inh: 13; GPR151 activ: -2

How did Fc1ccc(CN2CCN(Cc3ccccc3F)CC2)cc1 do in these assays?
FBW7 activator: 0; TEAD-YAP inh: -13; MITF inh: 78*; GPR151 activ: 2; MITF inh conf: -7; AS interf ctr: -3

How did O=C1C=CC(=O)c2c(O)cccc21 do in these assays?
FBW7 activator: 0; TEAD-YAP inh: 2; MITF inh: 108*; GPR151 activ: 0

What do the screens show for `CCCCOC(=O)c1c(N)n(CCCOC)c2nc3ccccc3nc12`?
FBW7 activator: 0; TEAD-YAP inh: 6; MITF inh: 16; GPR151 activ: 1

How did COc1ccc(CN2CCN(CCO)CC2)c(OC)c1 do in these assays?
FBW7 activator: 1; TEAD-YAP inh: 10; MITF inh: 5; GPR151 activ: 0

Source: PubChem BioAssay
